Data taken from PubChem BioAssay (NCATS).
Results filed as inconclusive are left out. A call without a number means that no potency is given here. Values without a mark were called inactive. Calls of active or inactive are those of the source. Calls come from the whole dose curve; as a rule, active = well fitted curve in the direction sought with a large enough effect; inconclusive = small, poorly fitted or top-dose-only effect, or another doubt; inactive = no such curve, though single readings can be large; an effect the other way counts as inactive or inconclusive.

Experiments:
[1] = molecular target: Cellular tumor antigen p53 (Homo sapiens) (UniProt P04637); experiment: Primary qHTS for small molecule compounds that upregulate eGFP-tagged delta133p53alpha (in N-terminal) cells. (AID 2060322); settings: NCI-H358 eGFP-delta133p53alpha fluorescence, 24 h; activation: hits give high values; note: nearly all actives have a fitted effect of over 75% in size; note: potency is the fitted concentration of half-maximal effect; for activation: series mostly up to about 56 µM
Cellular tumor antigen p53 (Homo sapiens), sequence (P04637 whole entry, looked up): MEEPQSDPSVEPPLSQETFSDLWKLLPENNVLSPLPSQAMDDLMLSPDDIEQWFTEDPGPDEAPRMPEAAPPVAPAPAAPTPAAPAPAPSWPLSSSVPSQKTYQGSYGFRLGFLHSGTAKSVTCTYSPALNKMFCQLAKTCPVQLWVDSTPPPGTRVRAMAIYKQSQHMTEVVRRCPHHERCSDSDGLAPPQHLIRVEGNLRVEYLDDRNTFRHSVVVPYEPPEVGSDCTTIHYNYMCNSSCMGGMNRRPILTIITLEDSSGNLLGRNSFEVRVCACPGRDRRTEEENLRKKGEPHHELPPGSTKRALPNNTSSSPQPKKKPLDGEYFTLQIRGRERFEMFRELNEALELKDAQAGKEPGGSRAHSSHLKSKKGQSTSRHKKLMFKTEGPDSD
Procedure, shortened: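 NCI-H358 cells pre-induced 24 h with 10 ng/ml doxycycline to express N-terminal eGFP-delta133p53alpha, then dosed 24 h at 37C without doxycycline; fixed, Hoechst-stained, GFP intensity by laser scanning cytometry, normalized to DMSO (0%) and 57.5 uM 5-azacytidine (100%).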

[2] = molecular target: Aldehyde dehydrogenase, mitochondrial (Homo sapiens) (UniProt P05091); experiment: qHTS for Inhibitors of the Aldehyde Dehydrogenase Family (ALDH2) Primary screen (AID 2061308); note: nearly all actives have a fitted effect of over 55% in size
[3] = molecular target: Retinaldehyde dehydrogenase 3 (Homo sapiens) (UniProt P47895); experiment: qHTS for Inhibitors of the Aldehyde Dehydrogenase Family (ALDH1A3) Primary screen (AID 2061315); note: potency is the fitted concentration of half-maximal effect

Row | Compound | activation [1] | Potency [2] | Potency [3] | Potency [1] | activity change, negative = inhibition [2] | activity change, negative = inhibition [3]
1 | CC1=C2C(=O)C=C(CO)[C@@H]2[C@H]2OC(=O)[C@H](C)[C@@H]2[C@@H](O)C1 | -3.57% | inactive | inactive | – | – | –
2 | CC(C)=C1C[C@@]2(C)C(=CC1=O)CC[C@@H](O)[C@@H]2C | 4.58% | inactive | inactive | – | – | –
3 | Fc1ccccc1-c1nc2ccn(Cc3ccc(-c4ccc(C(F)(F)F)cc4C(F)(F)F)nn3)cc-2n1 | 17% | inactive | inactive | – | – | –
4 | CC(C)(O)c1ccc2c(c1)C(O)CC1C(C)(C(=O)O)CCCC21C (stereo unspecified) | 5.34% | inactive | inactive | – | – | –
5 | Cc1cc(N2CCN(C(=O)Oc3ccc(-c4ccccc4)cn3)CC2)c2ccccc2n1 | -10.3% | inactive | inactive | – | – | –
6 | Nc1ncnc2c1nc(Cl)n2C1OC2COP(=O)(O)OC2C1O (stereo unspecified) | -12.3% | inactive | inactive | – | – | –
7 | COC(=O)C[C@@H]1C(C(=O)O)=CO[C@@H](O[C@@H]2O[C@H](CO)[C@@H](O)[C@H](O)[C@H]2O)/C1=C\COC(=O)/C=C\c1ccccc1 | 26% | inactive | inactive | – | – | –
8 | CC(=O)OC[C@@]12C(=O)C[C@@H](C)[C@]3(C[C@@H](c4ccoc4)OC3=O)[C@H]1CC[C@H](OC(C)=O)[C@]21CO1 | 27.5% | inactive | inactive | – | – | –
9 | C=CC(C)(O)CC/C=C(/C)COC(=O)C(C)C1CCC(C)(C=C)O1 (stereo unspecified) | 5.36% | inactive | inactive | – | – | –
10 | CC1(O)CC(O)C2(O)C=COC(O[C@@H]3O[C@H](CO)[C@@H](O)[C@H](O)[C@H]3O)C12 (stereo partly specified) | 0.893% | inactive | inactive | – | – | –
11 | COc1ccc(CNC(=O)c2sc3nc(C)cc(C)c3c2N)cc1 | -8.11% | inactive | inactive | – | – | –
12 | NC(N)=N/N=C/c1ccccc1Cl | 3.67% | inactive | inactive | – | – | –
13 | O=C(Nc1nnc(-c2ccc3c(c2)OCCO3)o1)C1CCCCC1 | -8.33% | inactive | inactive | – | – | –
14 | O=C(Nc1cc(C(F)(F)F)ccc1N1CCCCC1)c1ccncc1 | -17.9% | inactive | inactive | – | – | –
15 | CN(CC1(C)CCCO1)S(=O)(=O)c1ccc(Cl)c(S(N)(=O)=O)c1 (stereo unspecified) | -1.69% | inactive | inactive | – | – | –
16 | O=C1NC(Cc2c[nH]c3ccccc23)C(=O)NC1Cc1cnc[nH]1 (stereo unspecified) | -5.36% | inactive | inactive | – | – | –
17 | COc1cc2c(cc1O)CC[C@H]1[C@@H]2CC[C@]2(C)[C@H](O)CC[C@@H]12 | – | inactive | 17.8 µM (active) | 1.51 µM (active) | – | –
18 | O=C(O)CC(CCc1ccccc1)OC1OC(CO)C(O)C(O)C1O (stereo unspecified) | 3.57% | inactive | inactive | – | – | –
19 | C/C=C(\C)C(=O)O[C@@H]1CC2[C@@H](CC=C3C[C@@H](O[C@H]4C[C@H](OC)[C@H](O[C@H]5C[C@H](OC)[C@H](O[C@H]6C[C@H](OC)[C@H](O[C@H]7C[C@@H](OC)[C@H](O[C@@H]8O[C@H](CO)[C@@H](O)[C@H](O)[C@H]8O)[C@@H](C)O7)[C@@H](C)O6)[C@@H](C)O5)[C@@H](C)O4)CC[C@@]32C)[C@@]2(O)CC[C@H](C(C)=O)[C@@]12C (stereo partly specified) | -9.92% | – | – | – | 15.2% [at 11.2 µM] | -14.5% [at 11.2 µM]
20 | COc1c(O[C@@H]2O[C@H](CO)[C@@H](O)[C@H](O)[C@H]2O)c(CCC(=O)O)cc2ccoc12 | -7.63% | inactive | inactive | – | – | –
21 | CC(=O)OCC(=O)[C@@]12O[C@@H]1C[C@H]1[C@@H]3CC=C4C[C@@H](O)CC[C@]4(C)[C@H]3CC[C@@]12C | 29% | inactive | inactive | – | – | –
22 | CN(C)CC#CCCC(=O)C(O)(c1ccccc1)C1CCC1 (stereo unspecified) | 8.33% | inactive | inactive | – | – | –
23 | CCC(C)C(=O)O[C@H]1[C@H](O)[C@@]2(COC(C)=O)C(CC1(C)C)C1=CCC3[C@@]4(C)CC[C@H](O[C@@H]5O[C@H](C(=O)O)[C@@H](O)[C@H](O)[C@H]5O)[C@@](C)(CO)C4CC[C@@]3(C)[C@]1(C)C[C@@H]2O (stereo partly specified) | -0.893% | inactive | inactive | – | – | –
24 | C[C@]1(O)CC[C@@H]2C(C(=O)O)=CO[C@@H](O[C@@H]3O[C@H](CO)[C@@H](O)[C@H](O)[C@H]3O)[C@@H]21 | -11.5% | inactive | inactive | – | – | –
25 | CC1OC(OC2C(OC(=O)[C@]34CCC(C)(C)C[C@H]3C3=CCC5[C@@]6(C)CC[C@H](OC7OC(C(=O)O)C(O)C(O)C7O)C(C)(C)C6CC[C@@]5(C)[C@]3(C)CC4O)OC(CO)C2O)C(O)C(O)C1OC1OCC(O)C(O)C1O (stereo partly specified) | -3.82% | inactive | inactive | – | – | –
26 | CCC(CC)n1ccc2c(C(=O)NCc3c(C)cc(C)[nH]c3=O)cc(C#N)cc21 | -3.35% | inactive | inactive | – | – | –
27 | C[C@H]1CC[C@@]2(OC1)O[C@H]1CC3C4CC[C@H]5C[C@@H](O[C@@H]6O[C@H](CO)[C@H](O[C@@H]7O[C@H](CO)[C@@H](O)[C@H](O[C@@H]8OC[C@@H](O)[C@H](O)[C@H]8O)[C@H]7O[C@@H]7O[C@H](CO)[C@@H](O)[C@H](O)[C@H]7O)[C@H](O)[C@H]6O)[C@H](O)C[C@]5(C)C4=CC(=O)[C@]3(C)[C@H]1[C@@H]2C (stereo partly specified) | 6.11% | inactive | inactive | – | – | –
